Compound activity from PubChem.
KDM5B inh: KDM5B demethylase inhibition; Q9UGL1; KDM5B demethylase, FDH-coupled NADH fluorescence (FDH is formaldehyde dehydrogenase); Potency, µM (titrated, usually from 57.7 µM), actives largely listed as inhibitors; actives 2.6% (n = 220,000); AID 1347165; active = well fitted inhibition curve with a large enough effect; note: 0% is about no effect; nearly all actives have a fitted effect of over 70% in size
Target sequence (Q9UGL1 whole entry, looked up): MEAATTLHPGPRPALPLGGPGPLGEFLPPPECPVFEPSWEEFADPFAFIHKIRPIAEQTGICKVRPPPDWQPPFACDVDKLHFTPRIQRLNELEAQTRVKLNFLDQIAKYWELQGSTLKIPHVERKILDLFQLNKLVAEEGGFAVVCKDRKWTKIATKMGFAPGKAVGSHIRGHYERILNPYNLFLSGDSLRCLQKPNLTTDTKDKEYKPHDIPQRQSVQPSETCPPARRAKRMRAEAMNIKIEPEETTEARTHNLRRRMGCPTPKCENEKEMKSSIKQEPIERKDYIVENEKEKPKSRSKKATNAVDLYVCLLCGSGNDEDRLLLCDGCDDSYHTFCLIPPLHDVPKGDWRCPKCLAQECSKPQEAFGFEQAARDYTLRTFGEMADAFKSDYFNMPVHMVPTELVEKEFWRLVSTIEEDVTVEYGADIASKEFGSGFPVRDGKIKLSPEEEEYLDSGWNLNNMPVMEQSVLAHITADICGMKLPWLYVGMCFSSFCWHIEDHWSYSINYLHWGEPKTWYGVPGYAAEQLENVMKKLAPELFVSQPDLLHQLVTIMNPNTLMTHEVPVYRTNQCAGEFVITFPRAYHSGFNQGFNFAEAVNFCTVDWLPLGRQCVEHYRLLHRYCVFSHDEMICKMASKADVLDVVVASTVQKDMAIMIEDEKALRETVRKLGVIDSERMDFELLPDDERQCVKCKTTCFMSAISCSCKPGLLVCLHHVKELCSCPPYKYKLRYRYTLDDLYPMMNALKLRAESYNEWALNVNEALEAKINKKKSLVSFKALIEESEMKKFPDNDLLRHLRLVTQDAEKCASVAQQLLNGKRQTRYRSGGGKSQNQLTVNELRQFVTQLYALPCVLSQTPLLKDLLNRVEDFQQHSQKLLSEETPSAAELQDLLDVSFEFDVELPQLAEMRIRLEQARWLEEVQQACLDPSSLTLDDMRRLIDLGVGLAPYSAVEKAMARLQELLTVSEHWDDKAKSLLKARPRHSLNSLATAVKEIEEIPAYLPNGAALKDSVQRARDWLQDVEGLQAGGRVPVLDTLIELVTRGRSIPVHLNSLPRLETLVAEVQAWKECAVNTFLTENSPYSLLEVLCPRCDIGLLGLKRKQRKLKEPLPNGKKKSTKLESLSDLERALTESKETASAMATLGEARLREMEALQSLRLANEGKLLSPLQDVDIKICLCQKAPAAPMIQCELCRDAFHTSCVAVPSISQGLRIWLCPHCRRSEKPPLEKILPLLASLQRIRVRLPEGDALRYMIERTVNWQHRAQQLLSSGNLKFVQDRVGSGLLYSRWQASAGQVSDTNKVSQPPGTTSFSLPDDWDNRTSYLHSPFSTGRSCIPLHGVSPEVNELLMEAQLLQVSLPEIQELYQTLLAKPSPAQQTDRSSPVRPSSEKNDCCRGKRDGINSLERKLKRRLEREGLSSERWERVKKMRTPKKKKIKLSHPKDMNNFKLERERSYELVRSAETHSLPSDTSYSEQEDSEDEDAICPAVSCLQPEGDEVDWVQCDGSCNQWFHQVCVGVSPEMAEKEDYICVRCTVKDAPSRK
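Here, H3K4me3 peptide (12.5 µM in substrate mix) is demethylated by KDM5BΔAP, 200 nM final, after 10 min compound exposure. Formaldehyde product is coupled through FDH (0.25 U/mL in mix) to NADH fluorescence; 30-min ΔRFU feeds dose-response curves.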
The depositor's hits bear a star; i = inactive. This is one part of a sample in which hits are shown more often than they occur. Potency is the fitted concentration of half-maximal effect.

SMILES	KDM5B inh
O=C(c1ccc(-c2ncc3cnc(-c4ccccc4)cn23)cc1)N1CCc2cccnc21	32µM*
C[S+](=O)([O-])N1Cc2ccccc2CC2(CCN(CCc3ccccc3)C2)C1 (centres undefined)	i
COc1ccc(/C=C/c2ccc3c(c2)C(=O)N2C[C@@H](NC(=O)CC(C)(C)CC(=O)O)C[C@H]2C(=O)N3)cc1	22µM*
N#Cc1c(-c2ccccc2)cc(-c2ccc(Cl)cc2)c(C#N)c1N	i
C=CCNC(=O)c1cnn(-c2ccc(C(F)(F)F)cn2)c1C(F)(F)F	i
O=C(Cc1ccsc1)N1CCC2(CC1)CN(c1ccncn1)CC2CO (centres undefined)	i
CCCSc1nc2c(c(=O)[nH]1)C(C(=O)Nc1ccccc1F)CC(=O)N2 (centres undefined)	i
COc1ccc(OCCNC(=O)c2cn(C)c3ccccc23)cc1	i
O=C(NCC(O)c1ccc(F)cc1F)c1ccc(=O)[nH]c1 (centres undefined)	i
O=C(Cc1cccc(F)c1)N1CCCC(Cc2nc(C3CCOCC3)no2)C1 (centres undefined)	28µM*
CCOC(=O)C1CCN(C(=O)c2ccc(CN(c3ccccc3)S(C)(=O)=O)cc2)CC1	i
O=c1cc(-c2ccc(F)cc2)oc2ccc(F)cc12	i
O=C1NCCCCCCN(C(=O)C2CC2)[C@H]2C[C@H](C(=O)N3CCc4ccccc4C3)C[C@@H]12	i
O=[N+]([O-])c1ccc(/C=N/O)cc1	i
CCc1ncc2c(=O)n(Cc3ccc(OC)cc3)ccn12	i
COC(=O)NCc1ccc(OC)c(OC)c1	i
CC1=C(C)CC(C(=O)N2CCN(CCc3ccccc3)CC2)C(C(=O)O)C1 (centres undefined)	i
O=C(NCC1Cn2cccc2CN1Cc1ccccc1)c1ccc2cc[nH]c2c1 (centres undefined)	25µM*
O=[S+]([O-])(c1cccc(C(F)(F)F)c1)N1CCN(c2nc3ncccc3o2)CC1	i
O=C(Cc1cccc(F)c1)N1CCC(Cc2noc(C3CCOCC3)n2)C1 (centres undefined)	i
COc1ccccc1-n1cc(-c2ccnc(N3CCCN(C(C)=O)CC3)n2)cn1	32µM*
Cc1nnc(-c2cc(-c3ccc(N4CCOCC4)cc3)ccn2)n1C1CCCCC1	32µM*
Cn1c(=O)n(C)c2cc(N3CCOCC3)c(NC(=O)c3c(F)cccc3F)cc21	i
COc1ccc(C(=O)NCC2Cn3cccc3C(=O)N2C)cc1OC (centres undefined)	i
O=S(=O)(c1ccc(Cl)cc1)c1nnn2c1nc(N1CCCCC1)c1ccccc12	i
SMILES	KDM5B inh
CN1CCN(c2cc(N3CCCC(CN4CCCCC4)C3)nc(N)n2)CC1 (centres undefined)	i
C=CCOC(=O)COc1ccc2oc(=O)cc(-c3cc4cccc(OC)c4o3)c2c1	i
CNC(=O)NC(=O)CNc1cccc(C)c1C(=O)OC	i
Cc1ccc(NC(=O)CSc2ncnc3ccccc23)c(C)c1	i
O=c1[nH]c(=O)n(Cc2ccccc2)c2c1C(C(F)(F)F)(C(F)(F)F)N=C(c1ccccn1)N2	i
COc1cc(-c2noc(C3CCCN(S(=O)(=O)c4cccs4)C3)n2)ccc1OC(C)C (centres undefined)	i
O=C(NCc1ccc(F)cc1)c1nc(-c2ccc(F)cc2)c2ccccn12	32µM*
N#CC1(C(=O)Nc2cccc(Cl)c2)CCCC1	i
C=CCNc1nc(C(=O)OC(C)C(=O)c2ccc3c(c2)CCC3)cs1 (centres undefined)	i
CC(C)(C)c1ccc(C(=O)Nc2ccc(F)c(Cl)c2)cc1	i
CCOc1ccc(OCC)c(NC(=O)c2cc3n(n2)CC(c2ccc(Cl)cc2)OC3)c1 (centres undefined)	14µM*
Cn1c(=O)c2nc(SCc3ccc(F)cc3)n(C)c2n(C)c1=O	i
CC1(C(=O)Nc2ccccc2)CN(Cc2ccccc2)Cc2ccc(N3CCOCC3)nc21 (centres undefined)	13µM*
O=S(=O)(c1cccnc1)N1CCCCC1CCc1cccs1 (centres undefined)	i
O=C(O)C1=NOC2CN(Cc3cccc(C(F)(F)F)c3)CC12 (centres undefined)	100µM*
O=C(/C=C/c1ccc(-c2cccc(Cl)c2)o1)c1cc(Cl)ccc1Cl	i
O=C(NC1CCCC1)c1csc2ccccc12	i
